Among the data in PubChem BioAssay (EPA / NIEHS) are outcome and AC50 values, retold here.

Inconclusive results are not listed. The source made the active and inactive calls. Rule for the calls, unless noted: active = hit-call score of the fitted dose curve at least 0.9, where 1 is the maximum; inactive = score below 0.9.

Assay [1] deals with Retinoic acid receptor alpha (Homo sapiens) (UniProt P10276). Briefly: ATG_DR5_RAR_CIS: Attagene CIS-FACTORIAL HepG2 Assay for human Retinoic Acid Receptor Alpha (RARE), DR5 submotif (AID 2282934). The settings on record: HepG2 Attagene cis-factorial RARE DR5 reporter, mRNA; actives raise or lower the signal. In short, it runs like this:
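HepG2 cells transiently transfected with multiplexed reporter units; DR5 cis-element drives reporter through endogenous transcription factors. After 24 h dosing, reporter mRNA quantified by RT-PCR, fluorescent labeling, HpaI digestion and capillary electrophoresis; bidirectional fitting versus DMSO.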

Assay [2] concerns the target Estrogen-related receptor gamma (Homo sapiens) (UniProt P62508). Briefly: ATG_ERRg_TRANS: Attagene TRANS-FACTORIAL HepG2 Assay for human Estrogen-Related Receptor gamma (ERRg) (AID 2282977; active = hit-call score of the fitted dose curve at least 0.9, where 1 is the maximum;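 note: hits increase reporter signal over DMSO so potencies reflect activators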). As to conditions: HepG2 Attagene TRANS reporter, ERRg transactivation. In short, it runs like this:
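HepG2 cells transiently transfected with multiplexed GAL4-UAS reporter units driven by chimeric NR-Gal4 proteins; 24 h exposure. Reporter mRNA quantified by RT-PCR, fluorescent labelling, HpaI digestion and capillary electrophoresis; gain of signal vs DMSO.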

The nature of assay [3]: BSK_3C_uPAR: BioMAP Diversity Plus: 3C Assay for Urokinase-type plasminogen activator receptor (uPAR) Biomarker Activity (AID 2282998). The settings on record: BioMAP 3C HUVEC, uPAR biomarker ELISA; actives raise or lower the signal. In short, it runs like this:
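Readout: ELISA for surface uPAR. System: human umbilical vein endothelial primary cells, 24 h after chemical exposure. Analysis: bidirectional fit, DMSO baseline.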
For orientation: In an ELISA, binding on a coated surface is turned into a signal by an enzyme label.

Assay [4] is described as follows: BSK_3C_VCAM1: BioMAP Diversity Plus: 3C Assay for Vascular cell adhesion molecule 1 (VCAM1) Biomarker Activity (AID 2282999). As to conditions: BioMAP 3C HUVEC, VCAM1 ELISA, cytokine-stimulated; actives raise or lower the signal. In short, it runs like this:
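Human umbilical vein endothelial cells (3C system), biomarker read by ELISA 24 h after dosing; bidirectional fit against DMSO baseline. Cytotoxicity tracked by SRB total-protein staining in parallel cultures at biomarker time.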

Assay [5] in a line: BSK_4H_Eotaxin3: BioMAP Diversity Plus: 4H Assay for Eotaxin 3 Biomarker Activity (AID 2283000).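 For outcome: CCL26 protein level quantified by ELISA in parallel with SRB cytotoxicity check.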 The settings on record: primary human endothelial cells (HUVEC); actives raise or lower the signal. In short, it runs like this:
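ELISA quantitation of CCL26 (Eotaxin-3) protein from chemically dosed human vascular endothelial cells at 24 h; increases and decreases both scored relative to DMSO-treated baseline.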

Read-out in assay [6]: Intercellular Adhesion Molecule 1 (ICAM1), ICAM1 (gene 3383)
Briefly: BSK_3C_ICAM1: BioMAP Diversity Plus: 3C Assay for Intercellular Adhesion Molecule 1 (ICAM1) Biomarker Activity (AID 2283003). The settings on record: primary human endothelial cells (HUVEC); actives raise or lower the signal. In short, it runs like this: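 HUVEC primary cells stimulated under 3C conditions; ICAM1 measured by ELISA 24 h after compound dosing. Curves fitted bidirectionally against the DMSO baseline. Overt cytotoxicity checked by SRB staining of parallel cultures.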

A short description of assay [7]: BSK_3C_Proliferation: Cell Proliferation Assessment in the BioMAP Diversity Plus: 3C Assay (AID 2283006).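 For AC50: potency may reflect either rise or fall in cell number versus DMSO.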 The settings on record: primary human endothelial cells (HUVEC). In short, it runs like this:
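Subconfluent HUVEC (3C system) cultured with chemical; relative cell number read at 48 h by sulforhodamine B total-protein staining (0.1% SRB after 10% TCA fixation, 560 nm). Bidirectional fit relative to DMSO.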

Read-out in assay [8]: Interleukin-1 alpha (IL1a), IL1A (gene 3552)
Briefly: BSK_BE3C_IL1a: BioMAP Diversity Plus: BE3C Assay for Interleukin-1 alpha (IL1a) Biomarker Activity (AID 2283016). As to conditions: primary human bronchial epithelial cells; actives raise or lower the signal. In short, it runs like this: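 Human primary bronchial epithelial cells, 24 h chemical exposure; IL-1a quantified by ELISA, fitted bidirectionally against DMSO. Cytotoxicity assessed in parallel by SRB total-protein staining at the time of measurement.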

Read-out in assay [9]: Monocyte Chemoattractant Protein-1 (MCP1), CCL2 (gene 6347)
Briefly: BSK_3C_MCP1: BioMAP Diversity Plus: 3C Assay for Monocyte Chemoattractant Protein-1 (MCP1) Biomarker Activity (AID 2283017). The settings on record: primary human endothelial cells (HUVEC); actives raise or lower the signal. In short, it runs like this: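 Using human vascular primary endothelium, researchers measured MCP-1 by ELISA 24 h after treatment, with DMSO serving as negative control for bidirectional fitting.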

Read-out in assay [10]: Monocyte Chemoattractant Protein-1 (MCP1), CCL2 (gene 6347)
Briefly: BSK_4H_MCP1: BioMAP Diversity Plus: 4H Assay for Monocyte Chemoattractant Protein-1 (MCP1) Biomarker Activity (AID 2283018). As to conditions: primary human endothelial cells (HUVEC); actives raise or lower the signal. In short, it runs like this: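 Human umbilical vein endothelial cells (4H system) exposed to chemicals for 24 h in 96-well format. MCP-1 measured by ELISA; bidirectional fitting against DMSO, with SRB total-protein staining in parallel cultures for cytotoxicity.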

Read-out in assay [11]: Human Leukocyte Antigen - DR isotype (HLADR), HLA-DRA (gene 3122)
Nature of the assay: BSK_3C_HLADR: BioMAP Diversity Plus: 3C Assay for Human Leukocyte Antigen - DR isotype (HLADR) Biomarker Activity (AID 2283019).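 For outcome: ELISA of cell-surface HLA-DR on HUVEC 24 h after dosing.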 As to conditions: primary human endothelial cells (HUVEC); actives raise or lower the signal. In short, it runs like this:
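Compound added to primary HUVEC cultures, 24 h incubation, then HLA-DR determined by ELISA; endpoint derived by bidirectional fitting relative to DMSO negative control.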

Read-out in assay [12]: Interleukin-8 (IL8), CXCL8 (gene 3576)
Nature of the assay: BSK_3C_IL8: BioMAP Diversity Plus: 3C Assay for Interleukin-8 (IL8) Biomarker Activity (AID 2283020). The settings on record: primary human endothelial cells (HUVEC); actives raise or lower the signal. In short, it runs like this: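 Primary human umbilical vein endothelial cells were dosed for 24 h. IL-8 was quantified by ELISA and fitted bidirectionally against DMSO. Cytotoxicity was assessed in parallel cultures by SRB staining at 560 nm.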

Read-out in assay [13]: Monokine induced gamma interferon (MIG), CXCL9 (gene 4283)
Briefly: BSK_3C_MIG: BioMAP Diversity Plus: 3C Assay for Monokine induced gamma interferon (MIG) Biomarker Activity (AID 2283021).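 For AC50: MIG protein level measured by immunoassay in the treated endothelial cultures.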 The settings on record: primary human endothelial cells (HUVEC); actives raise or lower the signal. In short, it runs like this:
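HUVEC primary endothelial cultures dosed with chemical; MIG quantified by ELISA at 24 h. Data fitted bidirectionally against DMSO control, with parallel SRB total-protein staining for cytotoxicity.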

Assay [14] is described as follows: BSK_3C_SRB: Viability Assessment in the BioMAP Diversity Plus: 3C Assay (AID 2283023).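 Note: fitted both ways against DMSO so a hit may be signal rise or drop.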 The settings on record: primary human endothelial cells (HUVEC). In short, it runs like this:
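Overt cytotoxicity is gauged in parallel confluent HUVEC cultures by SRB total-protein staining at the time of biomarker measurement, 24 h after dosing. Gain or loss of signal is fitted versus DMSO.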

Read-out in assay [15]: urokinase plasminogen activator (uPA), PLAU (gene 5328)
Nature of the assay: BSK_BE3C_uPA: BioMAP Diversity Plus: BE3C Assay for urokinase plasminogen activator (uPA) Biomarker Activity (AID 2283038).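 Note: uPA protein level quantified by ELISA in cell cultures; uPA read one day after compound addition.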 As to conditions: primary human bronchial epithelial cells; actives raise or lower the signal. In short, it runs like this:
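Using confluent primary human lung bronchial epithelial cultures, we dosed chemicals, waited 24 h, then ran a uPA ELISA, fitting bidirectionally against DMSO.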

Read-out in assay [16]: Interleukin-1 alpha (IL1a), IL1A (gene 3552)
Nature of the assay: BSK_LPS_IL1a: BioMAP Diversity Plus: LPS Assay for Interleukin-1 alpha (IL1a) Biomarker Activity (AID 2283080). As to conditions: primary human HUVEC with PBMC; actives raise or lower the signal. In short, it runs like this:
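Primary human HUVEC and PBMC co-culture stimulated with LPS is dosed and harvested at 24 h. Both increases and decreases in ELISA-measured IL-1a are scored relative to DMSO.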

The nature of assay [17]: BSK_LPS_PGE2: BioMAP Diversity Plus: LPS Assay for Prostaglandin E2 (PGE2) Biomarker Activity (AID 2283082).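 For AC50: secreted prostaglandin E2 measured by ELISA in LPS-stimulated co-culture.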 The settings on record: primary human HUVEC with PBMC; actives raise or lower the signal. In short, it runs like this:
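HUVEC plus human PBMC co-culture stimulated with LPS; secreted PGE2 quantified by ELISA 24 h after chemical dosing. Activity fitted bidirectionally against DMSO baseline; parallel SRB staining (0.1% SRB after 10% TCA fixation, 560 nm) flags overt cytotoxicity.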

A short description of assay [18]: CCTE_Harrill_HTTr_Apoptosis_MCF7: CCTE's 6-hour Apoptosis Assessment for the High-Throughput Transcriptomics (HTTr) Platform, in MCF-7 cells cultured in DMEM + 10% fetal bovine serum, Harrill Lab (AID 2284011). In short, it runs like this:
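Apoptosis in MCF-7 cells grown in DMEM with 10% fetal bovine serum was scored after a six hour exposure by high content imaging of caspase-3/7 activation (CellEvent Caspase 3/7 Green), with DMSO serving as negative control and baseline.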

Assay [19] has as its target Estrogen receptor (Homo sapiens) (UniProt P03372). Briefly: ATG_ERa_TRANS: Attagene TRANS-FACTORIAL HepG2 Assay for human Estrogen Receptor alpha (ERa) (AID 2282970; active = hit-call score of the fitted dose curve at least 0.9, where 1 is the maximum). As to conditions: HepG2 Attagene TRANS ERa GAL4 reporter, mRNA. In short, it runs like this: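 Multiplexed cell-based reporter format in HepG2: chimeric ERa-Gal4 protein drives GAL4-UAS reporter transcription. Fluorescent reporter mRNA quantified by capillary electrophoresis 24 hours after dosing; endpoint fitted as signal gain against DMSO.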

Assay [20] can be described thus: ACEA_ER_AUC_viability: ACEA Biosciences xCELLigence Real-Time Cell Analysis on Estrogen Receptor Agonism for Viability (AID 2283782; active = hit-call score of the fitted dose curve at least 0.9, where 1 is the maximum;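 note: continuous compound exposure with impedance area under curve over 80 h; hit means loss of impedance signal meaning reduced cell growth or viability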). In short, it runs like this:
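T47D cells preconditioned in phenol red-free RPMI with charcoal-stripped FBS, then dosed with 8-point 1:4 series from 100 uM (up to 0.5% DMSO). Impedance monitored up to ~80 h; area-under-curve loss versus DMSO taken as viability.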

As usually defined, the AC50 is the midpoint of the concentration-response curve, whichever way the signal moves.

Sequence of Estrogen-related receptor gamma (Homo sapiens) (P62508 whole entry, looked up, the tested form may be a part): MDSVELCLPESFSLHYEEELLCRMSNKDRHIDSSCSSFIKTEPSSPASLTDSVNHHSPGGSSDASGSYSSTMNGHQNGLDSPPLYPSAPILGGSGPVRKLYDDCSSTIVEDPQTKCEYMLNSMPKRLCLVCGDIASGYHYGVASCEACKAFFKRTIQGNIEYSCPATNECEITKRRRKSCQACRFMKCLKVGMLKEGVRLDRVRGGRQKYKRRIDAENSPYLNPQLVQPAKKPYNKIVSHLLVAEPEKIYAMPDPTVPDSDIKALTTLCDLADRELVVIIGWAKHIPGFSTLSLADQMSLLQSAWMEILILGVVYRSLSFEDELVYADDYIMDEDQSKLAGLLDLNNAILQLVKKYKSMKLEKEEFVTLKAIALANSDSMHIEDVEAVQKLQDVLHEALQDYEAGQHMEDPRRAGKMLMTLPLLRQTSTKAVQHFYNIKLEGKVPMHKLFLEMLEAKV
Sequence of Retinoic acid receptor alpha (Homo sapiens) (P10276 whole entry, looked up): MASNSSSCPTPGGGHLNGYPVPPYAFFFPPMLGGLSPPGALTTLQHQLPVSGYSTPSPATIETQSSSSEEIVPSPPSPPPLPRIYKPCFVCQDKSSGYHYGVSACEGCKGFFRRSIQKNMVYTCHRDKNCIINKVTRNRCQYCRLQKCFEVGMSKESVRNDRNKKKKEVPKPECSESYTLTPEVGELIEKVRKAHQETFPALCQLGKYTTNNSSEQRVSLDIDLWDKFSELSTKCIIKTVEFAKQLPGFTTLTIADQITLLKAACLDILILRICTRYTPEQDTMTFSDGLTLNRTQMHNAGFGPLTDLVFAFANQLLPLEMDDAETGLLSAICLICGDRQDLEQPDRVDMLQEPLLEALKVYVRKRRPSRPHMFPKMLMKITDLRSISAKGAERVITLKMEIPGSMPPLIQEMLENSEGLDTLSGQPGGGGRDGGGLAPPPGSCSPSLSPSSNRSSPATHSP
Sequence of Estrogen receptor (Homo sapiens) (P03372 whole entry, looked up, the tested form may be a part): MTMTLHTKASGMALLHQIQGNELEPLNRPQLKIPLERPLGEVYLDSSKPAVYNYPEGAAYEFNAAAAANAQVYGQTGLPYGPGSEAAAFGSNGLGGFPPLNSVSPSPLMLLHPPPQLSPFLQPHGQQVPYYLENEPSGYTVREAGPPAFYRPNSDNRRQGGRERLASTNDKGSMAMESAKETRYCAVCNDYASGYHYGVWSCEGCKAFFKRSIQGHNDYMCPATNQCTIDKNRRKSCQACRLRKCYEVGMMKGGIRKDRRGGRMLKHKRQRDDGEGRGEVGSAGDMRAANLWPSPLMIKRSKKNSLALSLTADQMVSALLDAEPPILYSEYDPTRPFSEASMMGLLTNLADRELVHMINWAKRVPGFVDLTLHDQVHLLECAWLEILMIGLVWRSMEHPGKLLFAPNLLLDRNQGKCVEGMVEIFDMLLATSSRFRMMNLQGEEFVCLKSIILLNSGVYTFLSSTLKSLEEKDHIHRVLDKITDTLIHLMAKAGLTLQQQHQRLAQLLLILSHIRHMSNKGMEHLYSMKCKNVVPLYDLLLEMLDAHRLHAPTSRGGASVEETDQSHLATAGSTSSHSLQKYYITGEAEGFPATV

In the case of `O=c1[nH]c(Cl)c(Cl)cc1Cl`, the outcome in [1], in assay [2], in assay [3], in assay [4], in assay [5] and in [6] was inactive. The result in assay [7], in assay [8], in assay [9], in [10], in assay [11] and in [12] was inactive. Moreover, the result in assay [13], in assay [14], in assay [15], in assay [16], in assay [17] and in assay [18] was inactive.
With `O=P(O)(Oc1ccccc1)Oc1ccccc1`, the molecule was called inactive in [19] and in assay [20].
As for `N#Cc1cc(I)c(O)c(I)c1`, the result in [1], in assay [2] and in assay [18] was inactive.
Consider `CCC(C)(C)O`, for which the outcome in assay [18] was inactive.
Turning to `CCN(CC)C(=S)S`, the call in assay [19] was inactive.
Consider `C[N+](=O)[O-]`, for which the call in assay [2] was inactive.
`CC1(C)CC(=O)CC(C)(C)N1[O]`: the molecule was classed as inactive in assay [1], in assay [2] and in [20].
On to `CC(C)(C)C(O)C(Oc1ccc(-c2ccccc2)cc1)n1cncn1` (stereo unspecified), for which the call in [19], in [4], in [6], in [8], in [12] and in assay [13] was inactive. The outcome in assay [15], in assay [16], in [17] and in [18] was inactive. In addition, the AC50 in assay [3] was 32.2 µM (active); in [5] it was 32.3 µM (active); in assay [7], 31 µM (active); in assay [9], 32.1 µM (active); in assay [10], 31.8 µM (active); in assay [11] it was 30.6 µM (active). In addition, the AC50 in assay [14] is 31.7 µM (active).
Take `CC(C)(c1cc(Cl)c(O)c(Cl)c1)c1cc(Cl)c(O)c(Cl)c1`: the AC50 was 9.36 µM (active) in [3]; 13.4 µM (active) in assay [4]; 32.1 µM (active) in assay [5]; 29.4 µM (active) in assay [6]; 15.2 µM (active) in assay [7]; 5.29 µM (active) in assay [8]. The AC50 was 12.3 µM (active) in assay [9]; 20 µM (active) in assay [10]; 10.2 µM (active) in assay [11]; 20 µM (active) in [12]; 28.9 µM (active) in [13]; 9.54 µM (active) in assay [14]. The AC50 in assay [16] was 31.5 µM (active); in [17], 22.9 µM (active); in [20] it was 90.8 µM (active). Moreover, the result in assay [15] was inactive.
As for `CCCCNP(N)(N)=S`, the molecule was classed as inactive in [19] and in [20].
In the case of `C[C@]12CC[C@H](O)C[C@H]1CC[C@@H]1[C@@H]2C[C@@H](O)[C@]2(C)[C@@H](C3=CC(=O)OC3)CC[C@]12O`, the result in assay [2] was inactive.
Take `CN(N=O)c1ccccc1`: the outcome in assay [19] was inactive.
Turning to `C[N+](C)(C)CC(=O)[O-]`, in [18], the outcome was inactive.
Take `CCCC=NO`: the call in assay [19] and in assay [20] was inactive.
`CCCCCCCCCCCC#N`: the AC50 in assay [3] is 37.8 µM (active); in assay [4], 32.3 µM (active); in [5] it was 27.5 µM (active); in [7], 32.2 µM (active); in [9], 36.2 µM (active); in [10], 20.6 µM (active). Further, the AC50 in [11] was 28.6 µM (active); in assay [12], 20.6 µM (active); in assay [14], 34.1 µM (active); in assay [16], 32.4 µM (active); in [17], 32 µM (active). The result in [6], in assay [8], in assay [13], in [15] and in [20] was inactive.
In the case of `c1ccc2c(c1)CCCC2`, in [19], the result was inactive.
